From PubChem BioAssay AID435022 (Sanford-Burnham Center for Chemical Genomics, 2010)
Several values for one entry are separate records, joined by “and”; a condition that tells them apart may be missing. Equal entries are not always repeated. Screen size: about 330,000 compounds; about 1,100 (0.33%) were called active. Rule as the data show it: active = inhibition above about 35%; inactive = the rest. This excerpt belongs to a sample that is enriched for actives. The source holds several records for some structures; these can differ, active in one and inactive in another.

Assay: lowers stimulated NF-kB luciferase signal in 697 B cells – cell-based, luminescence, uHTS, B-cell NF-kB inhibitor project, primary screen (AID 435022)
Conditions: 697 B-cell NF-kB luciferase reporter, PMA/ionomycin, 16 h; at 4 µM; stronger effect = higher value

Structure (SMILES)	inhibition
Cn1c(=O)c2c(nc(N3CCCCCC3)n2CC(O)COc2ccc(Cl)cc2)n(C)c1=O (stereo not drawn)	-3.4% (inactive)
Cc1cnc(C(=O)Oc2cccc(Cl)c2Cl)cn1	9.86% (inactive)
CC1CCN(S(=O)(=O)c2ccc3c(c2)n(C)c(=O)n3C)CC1	7.77% (inactive)
Cc1ccc(C)n1-c1ccncc1	8.79% (inactive)
COc1ccc(CNC(=O)[C@@H]2CC=C[C@@H]3CCN(C4CC4)C(=O)[C@@H]32)cc1	37.2% (active)
CC(Sc1nc2c([nH]c3ccccc32)c(=O)n1C)c1ccccc1 (stereo not drawn)	-2.36% (inactive)
CC1CN(C(=S)Nc2ccc(Br)cc2Cl)CC(C)O1 (stereo not drawn)	-8.08% (inactive)
COc1ccc(C(=O)n2nc(-c3ccc(C)cc3)nc2N)cc1OC	7.38% (inactive)
CC(=O)Nc1nc(C)c(Cc2ccccc2)c(=O)[nH]1	16.1% (inactive)
O=S1(=O)N=C(N(CCO)/N=C/c2ccccc2F)c2ccccc21	11.3% (inactive)
Cc1cc(=O)oc2c(C(=O)c3ccccc3)c(OCC(N)=O)ccc12	-14.5% (inactive)
Clc1ccc(C[n+]2cc(-c3ccccc3)n3c2CCC3)cc1	-17.7% (inactive)
C/C(=N\Nc1nc(N2CCOCC2)nc(N2CCOCC2)n1)c1ccc([N+](=O)[O-])cc1	5.8% (inactive)
Cc1cc(Nc2cc(N3CCN(C)CC3)nc(Sc3ccc(NC(=O)C4CC4)cc3)n2)n[nH]1	37% (active)
Cc1nc(Cl)c(C#N)c2c1CCCC2	22.3% (inactive)
C/C=C(/C)C(=O)OC1Cc2c(ccc3ccc(=O)oc23)OC1(C)C (stereo not drawn)	47.2% (active)
O=C(CS(=O)(=O)Cc1ccccc1)Nc1cccnc1	-24.8% (inactive)
NCCCC[C@@H]1NC(=O)[C@H](CCC(=O)O)NC(=O)c2cc([N+](=O)[O-])cc(I)c2NCC[C@@H](C(N)=O)NC1=O	18.3% (inactive)
Cc1ccc(C(=O)C[n+]2cc(-c3ccccc3)n3c2CCCCC3)cc1	38.8% (active) and 16% (inactive)
O=C1c2ccccc2S(=O)(=O)N1Cc1c(F)cccc1Cl	-1.55% (inactive)
CC(C)(C)c1ccc(Oc2ccc(N)cc2)cc1	79% (active)
CCC(C)(C(=O)Nc1ccccc1C)N(C(=O)CNC(C)=O)c1ccc(C)cc1 (stereo not drawn)	14.7% (inactive)
O=C(Nc1ccccc1N1CCN(C(=O)c2ccccc2)CC1)c1ccco1	6.77% (inactive)
